Experimental data from PubChem BioAssay.
Values without a mark were called inactive. The rule behind the calls is not given here.

The compounds below were run against Pantothenate synthetase (Mycobacterium tuberculosis (strain ATCC 25618 / H37Rv)) (UniProt P9WIL5) (assay: Recombinant Mtb pantothenate synthetase (PanC) inhibitors, coupled enzyme, confirmatory (AID 375;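 note: 0% = full reaction with vehicle and 100% = no enzyme background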)). Settings: coupled enzyme assay; at 10 µM, active compounds read high.
Pantothenate synthetase (Mycobacterium tuberculosis (strain ATCC 25618 / H37Rv)), sequence (P9WIL5 whole entry, looked up): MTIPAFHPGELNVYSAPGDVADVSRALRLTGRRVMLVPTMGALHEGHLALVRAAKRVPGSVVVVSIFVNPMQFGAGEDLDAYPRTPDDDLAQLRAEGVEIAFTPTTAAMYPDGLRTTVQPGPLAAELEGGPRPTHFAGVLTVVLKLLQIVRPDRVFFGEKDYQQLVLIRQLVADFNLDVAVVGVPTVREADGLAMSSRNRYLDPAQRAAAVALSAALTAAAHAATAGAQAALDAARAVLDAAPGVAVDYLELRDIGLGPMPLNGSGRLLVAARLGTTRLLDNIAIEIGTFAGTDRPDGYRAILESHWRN

SMILES	inhibition
CCOc1ccccc1OCCn1nnc2ccccc21	4%
CCCCn1c(NCc2ccccc2O)nc2ccccc21	0%
O=C(Cn1cnc2c(cnn2-c2ccc(F)cc2)c1=O)N1CCN(c2ccccc2)CC1	0%
CCn1c(SCC(=O)Nc2ccc3c(c2)OCO3)nnc1-c1ccccc1O	2%
CCc1nc(N[C@@H](Cc2c[nH]c3ccccc23)C(=O)O)c2oc3ccccc3c2n1	13%
CCCNc1nc2c(c(=O)n(C)c(=O)n2C)n1Cc1cccc(C)c1	0%
Cc1cc(NS(=O)(=O)Cc2ccccc2)cc(C)c1OCC(=O)N1CCOCC1	4%
CC1CCCCN1C(=O)Cn1nnc(-c2cccnc2)n1 (stereo not given)	0%
c1ccc(-c2cn3cccnc3n2)cc1	0%
O=C(Nc1ccc2c(c1)OCO2)c1nn(-c2ccccc2)c(=O)c2ccccc12	3%
Cc1ccccc1C(=O)N1CCC(C(=O)Nc2ccc(S(=O)(=O)N3CCCC3)cc2)CC1	3%
O=C1c2ccccc2CN1CCNS(=O)(=O)c1ccc(Cl)cc1	9%
O=C(O)C1CC(=O)N(c2ccc(OCc3c(F)cccc3Cl)cc2)C1 (stereo not given)	2%
CN(C)c1ccc(NC(=O)c2cc3c(=O)n4ccccc4nc3n2C)cc1	7%
C[C@]12CC[C@@H]3c4ccc(O)cc4CC[C@H]3[C@@H]1CCC2=O	6%
COc1cc2c(cc1OC)-c1cc(Nc3ccc4c(c3)OCCO4)nc(=O)n1CC2	2%
CCc1nnc(NC(=O)C2Cc3ccccc3CN2S(=O)(=O)c2cccs2)s1 (stereo not given)	1%
Cc1cc(Nc2ccccc2F)n2ncnc2n1	0%
COCCn1c(CN(Cc2ccccc2)Cc2ccccc2)nc2c1c(=O)n(C)c(=O)n2C	0%
O=C(Cn1cnc2c(nnn2-c2ccc(F)cc2)c1=O)NCc1ccco1	0%

SMILES	inhibition
Cc1c(C(=O)O)sc2nc3n(c(=O)c12)CCC(C)CC3 (stereo not given)	2%
CCOC(=O)C1CCCN(C(=O)Cc2ccc(OC)c(OC)c2)C1 (stereo not given)	0%
CCCSC1=C(C#N)C(c2ccccc2OCC)CC(=O)N1 (stereo not given)	7%
Cc1c2c(nc3nc4ccccc4n13)CC(C)(C)CC2=O	8%
O=S(=O)(Cc1ccc(Cl)cc1)Nc1ccc2c(c1)OCO2	7%
CCOc1ccc(NC(=O)CCN2CCN(c3ccccc3)CC2)cc1	0%
Cc1occc1C(=O)Nc1nnc(C2CCCCC2)s1	0%
Cc1cc(NS(=O)(=O)c2ccc(Nc3nc(-c4sc(N)nc4C)cs3)cc2)no1	4%
COc1cccc(-c2cc(C(F)(F)F)n3nc(N)nc3n2)c1	2%
C=CCn1c(SCC(=O)C(C)(C)C)nnc1-c1ccccn1	3%
COc1ccc(/C=C(/C#N)c2cccnc2)cc1OC	8%
Cc1cc(CN2CCN(CCC#N)CC2)c(O)c(C2(C)CCCCC2)c1	0%
COc1cc(OC)cc(-c2nnc(SCC(=O)Nc3cc(C)on3)o2)c1	2%
Cn1c(=O)c2[nH]c(NCC3CCCO3)nc2n(-c2ccccc2)c1=O (stereo not given)	0%
CN1CCN(c2nc3c(c(=O)[nH]c(=O)n3C)n2CCOc2ccccc2)CC1	0%
CC1CCCCC1NC(=O)c1nn(C)c(=O)c2ccccc12 (stereo not given)	0%
COC(=O)Cn1c2ccccc2c2nc(C)sc21	0%
c1ccc(-c2nc3ccccc3nc2-c2ccccn2)nc1	0%
O=C(Cn1[nH]c(=O)c2ccccc2c1=O)OCC(=O)N1CCCc2ccccc21	5%
Cc1cccc(C)c1NC(=O)N1CCN(C2CCCCC2)CC1	0%
